Bioassay records as filed in PubChem.
This is one part of a sample in which hits are shown more often than they occur.
Artemis endo inh – inhibitors of human Artemis endonuclease activity | Q96SD1 | recombinant Artemis, quenched FAM hairpin cleavage fluorescence | inhibition, % at 10 µM | 0.78% of 30,000 active | AID 686954;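 active means at 10 µM dose, at least 30% inhibition, measured as corrected fluorescence normalized to stimulator and neutral control wells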
The depositor's hits bear a star.

SMILES	Artemis endo inh
c1ccc(CN2CCN(c3nc(-c4ccccc4)nc4ccccc34)CC2)cc1	3.7
CSC1=N/C(=C\c2ccc(C)cc2)C(=O)S1	-1.0
O=[N+]([O-])CC(=Nc1ccc(Cl)cc1)N/N=C\c1oc(O)c2ccccc12	34.8*
Oc1ccc2ccccc2c1C=Nc1ccccc1-c1nc2ccccc2[nH]1	13.9
COc1ccc2nc(NC(=O)C3CCCN(S(=O)(=O)c4cccs4)C3)sc2c1 (stereo not given)	39.5*
CCOCCNC(=O)c1ccc2c3c(cccc13)CC2	6.5
Nn1c(SCC(=O)N2CCN(S(=O)(=O)c3ccc(Cl)cc3)CC2)nnc1-c1cccs1	6.7
CC(=O)NCCOc1c(C)cc(S(N)(=O)=O)cc1C	-4.3
Cc1noc(NC(=O)c2ccccc2)c1C#N	1.8
COc1cccc(C2CC(c3ccc(Cl)cc3Cl)Nc3nc(N)nn32)c1 (stereo not given)	0.5
N#Cc1c(NCCN)nc(NCc2ccccc2)c2c1CCN(Cc1ccccc1)C2	58.0*
Cn1c(SCC(=O)OC2CCCCC2)nnc1-c1ccco1	-6.2
CCCC/C(O)=N\S(=O)(=O)c1ccc(N=NN(C)C)cc1	-1.3
C=CCSC1=N/C(=C\c2ccc(C)o2)C(=O)S1	1.8
O=C(Cn1ccsc1=NC(=O)C(F)(F)F)c1ccccc1	-7.0
COC(=O)c1sccc1NC(=O)c1cc(-c2ccc(C)cc2C)nc2ccccc12	-1.2
Cc1cc(Cl)ccc1Oc1cccc(C(=O)/C(C#N)=C/N(C)C)c1	-1.4
CCC(=O)NS(=O)(=O)c1cccnc1Nc1ccccc1Cl	-2.9
CCOC(=O)C1CCCN(c2cc(C)nc3cc(-c4ccc(Cl)cc4)nn23)C1 (stereo not given)	1.4
Cc1ccc(C(=O)c2c(C)oc3c2C(=O)C(=O)c2ccccc2-3)cc1	55.0*
O=C(Nc1ccc(N2CCCCC2)cc1)c1ccc(F)cc1	10.1
O=C(N/N=C\c1ccc(COc2ccc([N+](=O)[O-])cc2)o1)c1ccc(Cl)cc1	11.5
O=C(Nc1nc2n(n1)C(c1ccccc1)C=C(c1ccccc1)N2)c1ccco1 (stereo not given)	11.4
CCC(c1nnnn1Cc1ccco1)N(CCc1ccccc1)Cc1cc2cc(C)ccc2[nH]c1=O (stereo not given)	14.4
Cc1cccc(-n2cnc3c(c2=O)c2nc4ccccc4nc2n3Cc2ccco2)c1	15.8
SMILES	Artemis endo inh
CC(=O)c1cccc(NC(=O)c2cc3nc(C)cc(C)n3n2)c1	-0.3
CCc1nc(NCCCCCO)c2nnn(Cc3ccccc3F)c2n1	-8.3
C=CCSC(=C(C#N)C#N)c1cc2c([nH]1)CCCC2	14.2
O=S(=O)(NCc1cn2ccsc2n1)c1ccc2c(c1)OCCO2	-0.1
COc1ccc(S(=O)(=O)N(CCN2CCOCC2)Cc2cc(OC)ccc2OC)cc1	-3.2
CCC(C)n1c(NC(=O)c2ccccc2)c(C#N)c2nc3ccccc3nc21 (stereo not given)	38.6*
CCCCOc1ccc(NC(=O)CN2CCN(C(=O)OCC)CC2)cc1	0.1
CCOC(=O)C1CCCN(Cc2nc(N)nc(Nc3ccc(Cl)cc3)n2)C1 (stereo not given)	33.6*
Cc1ccc(NC(=O)COn2nnc3ccc(S(=O)(=O)N(C)C)cc32)cc1F	-4.8
Cc1cc(C)c2cc(CN(CCO)Cc3nnnn3Cc3ccc(F)cc3)c(=O)[nH]c2c1	1.3
O=C(COc1ncnc2c(Cl)cc(Cl)cc12)NCCC1=CCCCC1	-9.1
COc1ccc(NC(=O)c2cccs2)cc1	-5.4
Cc1cccc(C)c1NC(=O)C(C)c1ccc(-c2ccccc2)c(F)c1 (stereo not given)	0.6
CSCCC1NC(=O)N(CC(=O)Nc2cccc3ccccc23)C1=O (stereo not given)	-8.0
O=C(Nc1nc(-c2ccccn2)cs1)c1ncc(Cl)c(Cl)c1Cl	22.9
CCC(=O)Nc1cc(C)c(NC(=O)c2ccccc2OC)cn1	-5.0
Nc1[nH]n2c(=O)cc(-c3ccccc3)nc2c1N=Nc1ccccc1	47.3*
COc1ccc(C)cc1-n1c(N)c(C#N)c(C#N)c1-c1ccc(OC)c(OC)c1OC	-3.5
O=c1ccc(/C=C/c2ccccc2)nn1Cc1ccccc1Cl	5.9
O=C(Nc1nc(-c2cccs2)c(-c2ccccc2)s1)c1ccco1	10.6
O=C(CCCSc1ccccc1)Nc1nc(-c2ccccn2)cs1	57.9*
Cc1[nH]n(-c2ccccc2)c(=S)c1C=Nc1cccc([N+](=O)[O-])c1	-4.7
COc1ccc(C2CC2/C(=N/OC(=O)c2cccs2)c2ccccc2)cc1 (stereo not given)	3.0
O=C(Cc1ccsc1-c1ccccc1)NO	64.3*
CCOc1ccc(/C(O)=C2/C(=O)C(=O)N(c3nc(C)c(C)s3)C2c2ccco2)cc1 (stereo not given)	42.8*
SMILES	Artemis endo inh
CC(C)(C)c1cc(/C=N/NC(=O)Cc2nc3ccccc3[nH]2)cc(C(C)(C)C)c1O	31.7*
COc1cc(/C=N\NC(=O)Cn2nnc3ccccc32)cc(OC)c1OC	3.9
CCOC(=O)CNc1nc(C#N)nc(N2CCOCC2)n1	5.5
COc1ccc(C2CC(c3ccc(Cl)cc3)Nc3nc(NC(=O)c4ccco4)nn32)cc1 (stereo not given)	54.5*
Cc1ccc(C(=O)c2cn[nH]c2-c2ccccc2O)cc1	-0.7
CC(C)OC(=O)c1nnn(-c2nonc2N)c1CSc1ccccn1	-13.3
COc1ccc2c3c(cccc13)N(C)N=C2C	58.0*
COC(=O)c1cnn(-c2nc3c(C)cccc3s2)c1C	2.7
O=c1[nH]c2cc3c(cc2cc1CN(Cc1ccccc1)Cc1nnnn1Cc1ccco1)OCCO3	27.0
O=C(CCc1nc2ccccc2[nH]1)Nc1ccc2c(c1)OCO2	9.9
Cc1nc(CS(=O)c2ccc(Cl)cc2)cc(NCc2ccc(Cl)cc2Cl)n1 (stereo not given)	-7.7
CC(C)c1c(O)nc(SCC(=O)Nc2ccc3c(c2)CCC3)[nH]c1=O	0.1
CC1=CC(C)(C)n2c(O)c(C3=NC(=S)NC3=O)c3cc(OC(=O)c4cccc5ccccc45)cc1c32	20.8
